Screening results: PubChem, National Center for Advancing Translational Sciences (NCATS)
In the library only some 3% were active in any assay of this set; here they are far more common.
KCNH2 3.1 block – qHTS for Inhibitors of KCHN2 3.1: Mutant qHTS | Potassium voltage-gated channel subfamily H member 2, brain isoform KCNH2 3.1 (human) | U2OS KCNH2 3.1, thallium flux FluxOr; active compounds read low | activity change, % (tested at about 1.8 µM) | 340,000 compounds, 0.95% hits | AID 720553, 2013;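 active means maximum activity change below -70%; inconclusive means maximum activity change from -70% to -50%; inactive means maximum activity change above -50%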;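 further: thallium influx rate constant from kinetic fluorescence after stimulation buffer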
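Kinetic fluorescence (2 min after stimulation buffer) measures Tl+ influx through KCNH2 3.1 expressed by viral transduction in U2OS cells; the rate constant is normalized against DMSO controls serving as positive and negative references.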
LDHA block – qHTS assay for inhibitors of human lactate dehydrogenase; L-lactate dehydrogenase A chain (Homo sapiens), P00338; purified LDHA, NADH/diaphorase-resazurin fluorescence; active compounds read low; activity change, % (values are at about 110 or 230 µM); 480,000 compounds, 0.15% hits; in the data active means activity change below about -30%; inconclusive means mostly about -25% to -30%
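Human LDH5 (2 nM) was incubated with 0.06 mM NADH and 0.2 mM pyruvate for 5 min at room temperature in Tris pH 7.4. Remaining NADH was coupled through diaphorase/resazurin, and resorufin fluorescence was read at 0 and 20 min.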
12-LOX inh – Primary qHTS assay for inhibitors of human arachidonate 12S-lipoxygenase (ALOX12): Round 2. 580,000 compounds, 1.1% hits. Potency, µM (titrated, usually from 108 µM), most hits filed as inhibitors. purified 12hLO, xylenol orange hydroperoxide absorbance; active means well fitted inhibition curve with a large enough effect; inconclusive means small, poorly fitted or top-dose-only effect, or another doubt; inactive means no such curve, though single readings can be large or run the other way
Target sequence (P18054 whole entry, looked up): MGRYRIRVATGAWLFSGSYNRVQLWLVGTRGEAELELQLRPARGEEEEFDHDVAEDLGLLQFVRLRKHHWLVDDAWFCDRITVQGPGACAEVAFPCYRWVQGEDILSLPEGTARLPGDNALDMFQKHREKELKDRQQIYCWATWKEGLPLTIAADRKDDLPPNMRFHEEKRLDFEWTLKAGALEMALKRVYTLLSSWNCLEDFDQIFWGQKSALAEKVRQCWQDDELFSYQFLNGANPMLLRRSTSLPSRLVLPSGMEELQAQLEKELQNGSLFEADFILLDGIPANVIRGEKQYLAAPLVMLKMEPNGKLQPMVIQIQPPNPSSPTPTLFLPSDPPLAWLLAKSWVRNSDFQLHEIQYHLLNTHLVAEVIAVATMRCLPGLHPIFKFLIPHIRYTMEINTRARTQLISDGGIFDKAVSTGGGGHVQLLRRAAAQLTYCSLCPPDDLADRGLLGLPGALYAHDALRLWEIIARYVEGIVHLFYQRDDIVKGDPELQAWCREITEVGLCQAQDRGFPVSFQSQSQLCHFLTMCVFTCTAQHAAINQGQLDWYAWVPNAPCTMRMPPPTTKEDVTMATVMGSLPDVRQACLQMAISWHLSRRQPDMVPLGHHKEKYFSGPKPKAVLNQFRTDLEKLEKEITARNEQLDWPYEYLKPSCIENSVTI
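Hydroperoxide product was detected by ferrous iron/xylenol orange as the 573 to 405 nm absorbance ratio. Arachidonic acid at 40 uM (final) was turned over for 30 min at room temperature by 150 nM human 12hLO, pH 7.0 Hepes buffer, after 15 min compound preincubation.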
Chronic BCR inh – qHTS Assay to Find Inhibitors of Chronic Active B-Cell Receptor Signaling | 340,000 compounds, 0.05% hits | ABC-DLBCL IkBa-CBG/CBR reporter, luminescence ratio, 4 h | Potency, µM (series often up to 46.1 µM), most hits filed as inhibitors | AID 493014, 2011; active means well fitted inhibition curve with a large enough effect in the signal ratio, with a control signal flat, not every such curve was filed as active; inconclusive means small, poorly fitted or top-dose-only effect, or effect the other way, or a change in a side signal; the % refers to the signal ratio
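Compounds up to 46 uM were incubated four hours with TMD8 cells whose green CBG68 luciferase is fused to IkappaBalpha; red CBR luminescence normalised the signal, and concentration-effect curves were fitted to fusion, red and ratio data.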
hERG WT inh – qHTS for Inhibitors of KCHN2 3.1: Wildtype qHTS; Voltage-gated inwardly rectifying potassium channel KCNH2 (Homo sapiens), Q12809; U2OS, BacMam KCNH2, thallium flux FluxOr; active compounds read low; activity change, % at 1.84 µM; 340,000 compounds, 0.37% hits; AID 720551, 2013;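 active means maximum activity change below -70%; inconclusive means maximum activity change between -70% and -50%; inactive means maximum activity change above -50%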
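U2OS cells transduced with wild-type KCNH2 virus are loaded with FluxOr dye for 45 min, and thallium flux is measured in kinetic reads before and after stimulation buffer. Rate constants are normalized to DMSO controls.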
ClpP mod – qHTS Assay for Activators of ClpP; 340,000 compounds, 1.9% hits; AID 651965, 2013; purified B. subtilis ClpP, FRET peptide cleavage, 20 min; Potency, µM (doses to about 57.5 µM); ATP-dependent Clp protease proteolytic subunit (Bacillus subtilis (strain 168)), P80244; active means well fitted falling curve with a large enough effect; inconclusive means small, poorly fitted or top-dose-only effect; inactive means no such curve, though single readings can be large or run the other way; further: the source files actives as falling curves though it sought activators and does not explain the sign; nearly all actives have a fitted effect of over 65% in size
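ClpP 10 microg/mL final, pH 8 Tris/KCl buffer with BSA, glycerol, Tween-20; compound pinned in; FRET-FV substrate; RT 20 min; Ex320/Em430; ΔFRET vs ADEP 5.8 microM, DMSO, no enzyme.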
Hits are given with their value.

What do the screens show for `COc1ccc(CNc2ncc(-c3ccccc3)n2C)c2ccccc12`?
KCNH2 3.1 block: inactive; LDHA block: inactive; 12-LOX inh: 10µM; Chronic BCR inh: inconclusive; hERG WT inh: inactive; ClpP mod: inactive

What do the screens show for `CCCCc1[nH]c(=O)c(C#N)c2c1CCCC2`?
KCNH2 3.1 block: inactive; LDHA block: inactive; 12-LOX inh: inactive; Chronic BCR inh: inactive; hERG WT inh: inactive; ClpP mod: 25µM

What do the screens show for `Cc1cc2oc(=O)cc(CN3CCN(C/C=C/c4ccccc4)CC3)c2cc1O`?
LDHA block: inactive; 12-LOX inh: inconclusive; Chronic BCR inh: inconclusive

Results for COc1cccc(N2CC(O)=C(c3nc4ccccc4c(=O)[nH]3)C2=N)c1 ?
KCNH2 3.1 block: inactive; LDHA block: inactive; Chronic BCR inh: inconclusive; hERG WT inh: inactive; ClpP mod: 25µM

Results for CCCCn1ccc2nc3ccn(-c4ncn[nH]4)c(=O)c3cc2c1=O ?
LDHA block: inactive; 12-LOX inh: inconclusive

What do the screens show for `CN(C)c1nc(-c2cccs2)cc(C(F)(F)F)c1C#N`?
KCNH2 3.1 block: inactive; LDHA block: inactive; 12-LOX inh: inactive; Chronic BCR inh: inactive; hERG WT inh: inactive

Results for CSc1ccccc1OCc1cc(C(=O)NCCN2CCCC(O)C2)no1 (stereo not given) ?
KCNH2 3.1 block: inactive; LDHA block: inactive; 12-LOX inh: inactive; Chronic BCR inh: inactive; hERG WT inh: inactive; ClpP mod: 28µM

How did CCn1c(SCC(=O)NCc2ccco2)nnc1-c1ccncc1 do in these assays?
Chronic BCR inh: inactive

How did Cc1cc(C(=O)NCCCn2ccnc2)sc1-c1ccccc1 do in these assays?
KCNH2 3.1 block: inactive; LDHA block: inactive; 12-LOX inh: inactive; Chronic BCR inh: inactive; hERG WT inh: inactive; ClpP mod: 22µM

What do the screens show for `CCCCNC(=O)c1cnc2sc(N3CCCCCC3)nn2c1=O`?
LDHA block: inactive; 12-LOX inh: inactive; ClpP mod: 25µM

How did Cc1cc(NC(=O)COC(=O)c2ccc3c(c2)NC(=O)C(C)S3)no1 (stereo not given) do in these assays?
LDHA block: inactive; 12-LOX inh: inactive

How did Cc1ccc(C)c(S(=O)(=O)Nc2nc3ccccc3nc2Nc2ccc3c(c2)OCCO3)c1 do in these assays?
LDHA block: inactive; 12-LOX inh: inactive

What do the screens show for `COc1ccc(-c2c(C#N)c(N)nc3c2CN(C)CC3)c(OC)c1`?
LDHA block: inactive; 12-LOX inh: inactive

What do the screens show for `Cc1cc(S(=O)(=O)N2CCN(c3c(C)cccc3C)CC2)ccc1F`?
KCNH2 3.1 block: inactive; LDHA block: inactive; 12-LOX inh: inactive; Chronic BCR inh: inconclusive; hERG WT inh: inactive; ClpP mod: inactive

What do the screens show for `COc1ccc(-c2nnc(C(C)OC(=O)c3[nH]c(C)c(C(C)=O)c3C)o2)cc1` (stereo not given)?
LDHA block: inactive; 12-LOX inh: inactive

How did O=C(c1cc(C2=NNC(=Nc3ccc(Cl)cc3)SC2)c[nH]1)N1CCCC1 do in these assays?
LDHA block: inactive; 12-LOX inh: inconclusive

Results for COCCN1CCCN(C(=O)c2cc(C)ccc2C)c2ccccc21 ?
12-LOX inh: inactive

Results for Cc1ccc(NC(=O)Cn2c(=O)n(Cc3nc(C)no3)c(=O)c3cc4c(cc32)OCO4)c(C)c1 ?
LDHA block: inactive; 12-LOX inh: inactive; ClpP mod: 22µM

Results for CCNC(=S)N(Cc1ccco1)Cc1cc2cc3c(cc2[nH]c1=O)OCCO3 ?
KCNH2 3.1 block: inactive; LDHA block: inactive; 12-LOX inh: inactive; Chronic BCR inh: inactive; hERG WT inh: inactive; ClpP mod: 28.2µM
